Experimental findings from PubChem BioAssay AID1259343 (VanderVen Lab, College of Veterinary Medicine, Cornell …, 2017) are described below.

Hit rate of the full screen: of about 6,200 compounds, about 2,900 (47%) were called active. Rule as the data show it: active = inhibition above about 50%; inactive = the rest. So high a share suggests a set chosen from earlier hits. This is one part of the list.

The assay can be described thus: Mycobacterium tuberculosis growth inhibition, primary screen (AID 1259343). The note with it: inhibition: at 10 µM, active compounds read high; outcome: 10 uM.
The term inhibition denotes the relative decrease from the control value, in per cent. On to `OCC1(Cc2ccccc2C(F)(F)F)CCN(c2ccc(Cl)cn2)CC1`, for which the inhibition is 8.01% (inactive).
As to `COC(=O)c1sccc1NS(=O)(=O)c1cc(Cl)cc(Cl)c1`, the inhibition is 7.22% (inactive).
The result for `CC(C)(C)OC(=O)c1cccc(NC2Cc3ccccc3C2)c1` reads 29.1% (inactive); that for `Cn1c(Cc2ccccc2)nn(CN2CCC3(CC2)OCCO3)c1=S`, 8.21% (inactive).
The result for `CCC/C=C/c1ccc(NC(C)=O)nc1` reads 92.5% (active).
`O=C(NCCc1ccc(Cl)s1)Nc1ccccn1`: the inhibition was 35.1% (inactive).
On to `O=c1c2sccc2nc(SCCc2ccccn2)n1-c1ccccc1`, for which the inhibition is 12.8% (inactive).
On to `CCCCc1ccc(C(=O)O)nc1`, for which the inhibition was 40.9% (inactive).
Turning to `Ic1ccc(OCCCn2cnc3ccccc32)cc1`, the inhibition is 70.5% (active).
`O=C(O)CCc1ncc(-c2ccc(Cl)cc2)o1`: the inhibition was 90.3% (active).
In the case of `Cc1cccc(C)c1OC1CCN(c2cncc(C(N)=O)n2)CC1`, the inhibition is 95.8% (active).
As for `O=c1[nH]c2ccccc2c(O)c1Sc1ccccc1`, the figure is 82.5% (active); as for `Clc1ccc(-c2cnnc(N3CCC(c4ccncc4)CC3)n2)cc1`, 21.9% (inactive); as for `CC(C)c1csc(CN2CCC(C(=O)Nc3cccc(-c4ccco4)c3)CC2)n1`, “inactive”.
As for `CN(Cc1ccc(Br)cc1)CC(O)COc1cccc(Br)c1` (stereo unspecified), the figure is 46.8% (inactive); as for `COc1ccc(NC(=O)c2c[nH]c3c(c(C)nn3-c3ccccc3)c2=O)cc1`, 67.8% (active); as for `COCCCn1c(-c2ccc(C)cc2)nc2oc3ccccc3c(=O)c2c1=O`, 9.29% (inactive).
The result for `O=C(Nc1nc2c(s1)CCN(Cc1ccccc1)C2)c1cccc(F)c1` reads 21.5% (inactive); that for `CC1(C)C2(Cl)C(Cl)C(Cl)C(Cl)(C(Cl)Cl)C1(Cl)C2Cl` (stereo unspecified), 65.2% (active).
With `NC(=S)c1cccc(Br)c1`, the inhibition was 22.8% (inactive).
As for `CCc1ccc(C(C)NC(=O)c2ccc(S(=O)(=O)C(F)F)cc2)cc1` (stereo unspecified), the figure is -35.3% (inactive).
The result for `CC(=O)Oc1ccc2c(=O)oc(COc3ccc(C)c(C)c3)nc2c1` reads 60.8% (active); that for `CS(=O)(=O)c1ccc(CCNc2ccc(Cl)c(C#N)n2)cc1`, 24.5% (inactive); that for `COCCn1c(O)c(C=NNC(=O)c2cc(Cl)ccc2O)c(=O)[nH]c1=S`, 45.1% (inactive).
In the case of `Cc1ccc(Cl)c2sc(NCCN(C)C)nc12`, the inhibition was 36.2% (inactive).
Turning to `O=C(CN1CCN(S(=O)(=O)N2CCCCCC2)CC1)Nc1ccc2ccccc2c1`, the inhibition was 3.56% (inactive).
As to `CCOc1ccc2c(c1)C=C(C(=O)NCc1ccco1)CO2`, the inhibition was -9.65% (inactive).
As for `O=C(Cc1cccc(Cl)c1)N1CCOC(COc2ccc3c(c2)CCCC3)C1` (stereo unspecified), the figure is 44% (inactive); as for `O=c1[nH]n2c(=O)c3ccccc3nc2c2ccccc12`, 86% (active).
On to `O=[N+]([O-])c1nn(-c2ccc3c(c2)OCCO3)n(O)c1=NC1CCCCCC1`, for which the inhibition is 62.8% (active).
The result for `COc1ccc(CCC(=O)NNc2cccc(Cl)c2)cc1Br` reads 98.9% (active).
`Cc1nc(NCc2ccco2)c2c3c(sc2n1)CCCC3`: the inhibition is 59.1% (active).
The result for `COc1ccccc1OCCCCOc1ccc(I)cc1` reads 91.3% (active); that for `Cc1cnc(NC(=O)C(C)Oc2cccc(Cl)c2)s1` (stereo unspecified), 9.6% (inactive); that for `CCCN1CCCc2cc(CCNS(=O)(=O)Cc3cccc(C)c3)ccc21`, 31.9% (inactive).
On to `O=C(Nc1ccc(Oc2cccnc2)cc1)C1CCN(Cc2nccs2)CC1`, for which the inhibition was 88.5% (active).
With `Cc1nc(NC(=O)c2cccc(Br)c2)oc1C`, the inhibition is 94.3% (active).
As for `Cc1ccc(Cc2nnc(SCC(=O)Nc3ccc(OC(F)F)cc3)[nH]c2=O)cc1`, the figure is 44.2% (inactive); as for `COC(=O)c1cccc(S(=O)(=O)N(C)Cc2ccc(C)cc2C)c1`, 82.9% (active).
On to `Cc1cc(Cn2ccnc2-c2cc3ccc(F)cc3[nH]c2=O)on1`, for which the inhibition was -7.89% (inactive).
The result for `FC(F)(F)c1ccc2c(c1)n(Cc1ccc(Cl)c(Cl)c1)c1[n+]2CCCCC1` reads 10.6% (inactive); that for `Cc1oc2nc[nH]c(=O)c2c1C(=O)Nc1ccc(C(C)(C)C)cc1`, 39.2% (inactive).
The result for `O=C(Cn1nnnc1-c1ccc(Br)cc1)c1ccccc1` reads 89.4% (active); that for `Cc1cc(Cl)ccc1Oc1ncccc1C#N`, 33.1% (inactive).
As for `CC1CCc2c(sc(NC(=O)CN3CCOC(C)C3)c2C#N)C1` (stereo unspecified), the figure is 30.6% (inactive); as for `O=C(NCc1ccc(Cl)cc1)c1c(O)nc2ccccn2c1=O`, 25.1% (inactive); as for `COc1ccc(CC(N)c2csc(Nc3nncc4ccccc34)n2)cc1` (stereo unspecified), 91.7% (active).
On to `CCCc1cc(=O)[nH]c(-n2nc(C)cc2NC(C)=O)n1`, for which the inhibition is 99.8% (active).
As to `Cc1ccccc1-c1cnc(C(O)c2ccc(C(C)(C)C)cc2)[nH]1` (stereo unspecified), the inhibition was 49.1% (inactive).
Turning to `COc1cccc(C(=O)Nc2nc(-c3ccccc3)cs2)c1`, the inhibition was 71.2% (active).
As for `COc1ccc(NC(=O)CCc2ccccc2C#N)cc1`, the figure is 27.5% (inactive); as for `COc1cccc2c1CCCC2CCCN1CCN(C2CCCCC2)CC1` (stereo unspecified), 98.3% (active).
As for `CC1(C(=O)Nc2nc(-c3ccccc3Cl)cs2)Cc2ccccc2C(=O)O1` (stereo unspecified), the figure is 37.1% (inactive).
As for `Cc1cc(NC(=O)CNC(c2ccccn2)C(C)C)ccc1Cl` (stereo unspecified), the figure is 79.4% (active).
Consider `CC(=O)c1cccc(CN2CCC(C(=O)Nc3ccc(Oc4cccnc4)cc3)CC2)c1`, for which the inhibition entry was “inactive”.
As for `Cc1oc(-c2ccc(-c3ccccc3)cc2)nc1CN(Cc1ccccn1)CC1CCCO1` (stereo unspecified), the inhibition was -19.8% (inactive).
`O=C(Nc1nc(-c2c[nH]c3ccccc23)cs1)c1ccc(F)cc1Cl`: the inhibition is 17% (inactive).
As for `Cc1ccc(NC(=O)c2ccc(S(N)(=O)=O)c(C)c2)cc1C`, the figure is 31.7% (inactive); as for `CCOc1ccc(N=C2NC(=O)C(CC(=O)c3ccccc3)S2)cc1` (stereo unspecified), 54.9% (active); as for `Cc1ccc(/C=C/S(=O)(=O)N2CC(C(N)=O)c3ccccc32)cc1` (stereo unspecified), -0.07% (inactive).
On to `CCCCCc1ccc(NC(=O)CCN2CCSC2=O)cc1`, for which the inhibition is 99% (active).
`COc1ccc(-c2nnc(CSC(=S)N3CCCC3)o2)cc1`: the inhibition was 84.2% (active).
The result for `COc1cccc(-c2ccc(NC(=O)C3CCCN(Cc4nccs4)C3)cc2)c1` (stereo unspecified) reads 48.2% (inactive); that for `Oc1ccc(CCNc2nccc(C3CCCC3)n2)cc1`, 51.5% (active).
As for `CC(Cl)C(=O)N1CCC(Cc2ccc(C(F)(F)F)cc2)CC1` (stereo unspecified), the figure is 90.3% (active); as for `NCc1ccc(Oc2cccc(Cl)c2Cl)cc1`, 62.9% (active).
